# Mtb betalactam: beta-lactam sensitization of Mtb H37Rv. M. tuberculosis H37Rv growth with meropenem, percent inhibition. inhibition, % at 25 µM. hit rate 0.27% among 330,000; call rule not given here;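 note: growth measured after seven days incubation then overnight dye step; 0% = bacteria only wells and 100% = bacteria with antibiotic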
# FBA Mtb inh: Mtb fructose-bisphosphate aldolase inhibition | P9WQA3 | purified M. tuberculosis FBA, fluorescence read-out | inhibition, % at 1 µM | hit rate 2.3% among 360,000 | AID 588726; in the data active = inhibition above about 27%;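 note: 0% = vehicle and 100% = reference inhibitor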
# GDH-TPI counter: counter-screen for M. tuberculosis FBA inhibitors: GDH-TPI coupled enzymes; GDH-TPI coupled enzyme counterscreen, NADH absorbance; inhibition, % at 4.8 µM; hit rate 1.2% among 360,000; AID 588335; in the data active = inhibition above about 30%;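 note: 0% = DMSO wells and 100% = wells lacking the enzyme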
# RecA intein inh: blocks M. tuberculosis RecA intein splicing; hit rate 0.75% among 290,000; inhibition, % (concentration not given with the values); cell-free RecA intein splicing, fluorescence; P9WHJ3; in the data active = inhibition above about 30%;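 note: 0% = vehicle wells and 100% = reference inhibitor control wells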
# Rv3671c protease: inhibits the M. tuberculosis serine protease Rv3671c; P9WHR9; inhibition, % at 5.96 µM; hit rate 0.048% among 320,000; AID 2606; in the data active = inhibition above about 38%;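 note: extracellular domain of Rv3671c used as enzyme; 0% = enzyme with DMSO and 100% = no enzyme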
# UGM FP inh: Mtb UDP-galactopyranose mutase inhibition | hit rate 0.06% among 320,000 | inhibition, % at 10 µM | purified UGM, fluorescence polarization probe displacement | P9WIQ1 | AID 504406; in the data active = inhibition above about 10%, passing the limit was not always enough
# Target sequence (P9WIQ1 whole entry, looked up): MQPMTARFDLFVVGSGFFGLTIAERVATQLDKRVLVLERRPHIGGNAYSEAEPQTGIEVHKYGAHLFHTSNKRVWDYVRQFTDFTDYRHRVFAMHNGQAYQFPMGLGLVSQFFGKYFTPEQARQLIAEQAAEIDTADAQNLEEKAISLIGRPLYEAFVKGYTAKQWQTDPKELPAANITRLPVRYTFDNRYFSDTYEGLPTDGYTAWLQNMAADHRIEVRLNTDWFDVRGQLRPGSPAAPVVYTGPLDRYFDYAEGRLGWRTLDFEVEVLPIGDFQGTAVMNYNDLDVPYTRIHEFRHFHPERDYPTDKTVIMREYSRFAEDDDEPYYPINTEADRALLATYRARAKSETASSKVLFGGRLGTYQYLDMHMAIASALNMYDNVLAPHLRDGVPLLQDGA
# Starred values were filed as active, the others as inactive; i = inactive; ? = inconclusive; · = no result shown; + = active, no number. Compounds with a hit are over-represented: about 4% of the library has one in this group of screens.
SMILES,Mtb betalactam,FBA Mtb inh,GDH-TPI counter,RecA intein inh,Rv3671c protease,UGM FP inh
CCCCn1nc(-c2ccccc2)c2nc3ccccc3nc21,3,·,·,-141,-8,29*
Cn1c2ccccc2c(=O)c2cc(NCCCN3CCOCC3)ccc21,-1,+,23,·,-22,1
CC(=O)Nc1ccc(Nc2nc(C)c([N+](=O)[O-])c(N(C)c3ccccc3)n2)cc1,75,-4,13,4,-8,1
CCN(CC)c1ccc(C(=O)N/N=C/c2ccccc2OC(F)F)cc1,11,-2,24,2,11,-3
COc1cccc(/C=N/NC(=O)N/N=C/c2cccc(OC)c2O)c1O,5,1,20,·,6,-3
O=C(COC(=O)COc1cccc(Br)c1)NCc1ccc2c(c1)OCO2,-5,-3,-1,·,-3,11*
COc1ccc(OC)c(/C=N/NC(=O)Cn2ccnc2C)c1,-6,165*,14,-2,10,-3
CC(=O)Nc1ccc2nc(NC(=O)c3ccco3)sc2c1,4,-1,32*,-1,-12,3
N#C/C(=C\c1ccco1)C(=O)Nc1cccc2ncccc12,-1,3,33*,3,3,-2
O=C(N/N=C/c1ccccn1)c1sc2ccccc2c1Cl,85,-7,35*,4,8,2
CCn1c(=O)c([N+](=O)[O-])c(Cl)c2ccccc21,46,0,-3,41*,0,1
Cc1ccccc1-n1c(O)c(C=Nc2ccc(N(C)C)cc2)c(=O)[nH]c1=O,?,-9,43*,-2,-13,0
COc1ccc(/C=N/NC(=O)c2ccc(O)cc2O)cc1CSc1ccccn1,0,-1,38*,4,-2,-1
O=C(CCc1nnc(CCCCc2ccccc2)o1)NC1CCCC1,1,-1,0,0,10,-2
COc1ccc(/C=C/C(=O)NC(=S)NNC(=O)[C@H]2C[C@@H]2c2ccccc2)cc1OC,-3,1,44*,0,-1,1
O=C1c2ccccc2-c2n[nH]c(=O)c3ccc(N4CCCCC4)c1c23,2,-2,1,3,3,-1
Cn1cc(/C=C(\NC(=O)c2ccccc2)C(=O)N2CCOCC2)c2ccccc21,6,-3,24,0,-4,0
Cc1oc2c(CN3CCCCC3C)c(O)ccc2c(=O)c1-c1ccccc1 (stereo not drawn),2,174*,11,-3,5,4
Cc1nc2ccccn2c(=O)c1NC(=O)c1cccc2ccccc12,-20,0,31*,0,16,0
CC1=CCC(C(=O)O)C(C(=O)Nc2ccc(-c3nc4ccc(C)cc4s3)cc2)C1 (stereo not drawn),5,190*,37*,5,-15,-1
COc1ccc(/C=N/Nc2nc(C)c([N+](=O)[O-])c(N(C)c3ccccc3)n2)cc1OC,5,-3,45*,-1,-1,2
Cc1ccc(S(=O)(=O)N(C)C[C@@H]2OCCCC[C@@H](C)Oc3ccc(NS(=O)(=O)c4c(C)noc4C)cc3C(=O)N([C@H](C)CO)C[C@@H]2C)cc1,·,6,9,·,·,·
Cc1nc(/C=C\C(=O)O)c2cc(C)oc2n1,-6,+,8,-1,4,3
COc1ccc(OC)c(N2CC(O)=C(c3nc4ccccc4s3)C2=N)c1,50,-2,36*,-2,-6,-1
O=C(Cc1cccs1)NNC(=O)c1ccc(F)cc1,-11,0,0,-3,5,-5
SMILES,Mtb betalactam,FBA Mtb inh,GDH-TPI counter,RecA intein inh,Rv3671c protease,UGM FP inh
COc1ccc(C2=Nn3c(nnc3-c3ccccn3)SC2)cc1OC,8,0,35*,2,11,2
COC(=O)COc1ccc2c(=O)c(Oc3ccccc3)c(C)oc2c1,99,0,10,-2,-3,-4
CCC(C)NC(=O)c1c(N)n(CC2CCCO2)c2nc3ccccc3nc12 (stereo not drawn),?,87*,1,-79,-41,0
Cc1ccc(OCCOC(=O)CCc2nc3ccccc3c(=O)[nH]2)cc1,-2,2,5,1,-9,1
O=C(/C=C/c1ccco1)OCC(=O)c1cccc([N+](=O)[O-])c1,-1,-2,2,3,-9,-1
O=c1[nH]c(-[n+]2ccccc2)c(/C=N/N=C(\[O-])c2ccccc2)s1,-15,-10,57*,3,1,1
CCOc1ccc(C(=O)NC(=S)Nc2cccnc2)cc1,4,0,-11,0,-5,12*
O=C(Nc1nc2c(s1)CCCC2=O)c1cnccn1,21,2,32*,3,-5,3
O=C(O)c1ccc(/C=N/NC(=O)c2cc3ccccc3cc2O)cc1,2,-8,41*,·,12,1
COc1ccc(-c2cc(CNC(=O)CCl)on2)cc1,99,3,10,37*,2,-1
C=C(C)C(=O)Nc1cccc(C2=NOC3(C2)C[C@@H](C(N)=O)N(C(=O)/C=C/C=C/C)C3)c1 (stereo partly drawn),0,1,-3,-3,-2,-3
O=C1NC(Cc2ccc(O)cc2)c2nc3cc(Cl)ccc3c(=O)n2-c2cc(Cl)ccc21 (stereo not drawn),·,6,-4,·,·,·
CC(C)(O)[C@@H]1Cc2c(ccc3ccc(=O)oc23)O1,-6,+,12,-4,8,-1
COc1cc(/C=N/n2c(C)n[nH]c2=S)ccc1OCc1ccc(F)cc1,3,2,9,1,-12,3
CCOC(=O)c1[nH]c2ccc(OC)cc2c1C,6,24,7,0,1,3
O=C(/C=C/c1ccccc1)Nc1ccc2c(c1)C(=O)NC2=O,-1,12,26,-2,-15,3
CCS(=O)(=O)Nc1cccc(C2=NN(C(C)=O)C(c3cccs3)C2)c1 (stereo not drawn),-1,5,-1,1,-10,0
O=C(N/N=C/c1cc([N+](=O)[O-])cc([N+](=O)[O-])c1O)/C(=C\c1cccs1)NC(=O)c1ccccc1,5,-6,37*,6,-5,3
CC(=O)c1c(OC(=O)c2ccc(C)cc2)c2ccccc2n1C,99,-2,14,6,0,0
CC(=O)c1ccc(OCC(O)CN2CCN(S(=O)(=O)c3c(C)c(C)cc(C)c3C)CC2)cc1 (stereo not drawn),4,-1,9,3,-6,0
COc1ccc(S(=O)(=O)c2c(N)n(Cc3ccco3)c3nc4ccccc4nc23)cc1,-3,51*,15,-4,-16,0
Cc1c(C(=O)O)cccc1-c1ccc(/C=N/n2cnnc2)o1,1,3,31*,0,-1,1
O=C(/C=C/c1ccc(F)cc1)Nc1ccc(S(=O)(=O)Nc2ncccn2)cc1,2,2,33*,-1,-10,0
CCOc1ccccc1NC(=O)CN(c1ccc(OC)c(OC)c1)S(=O)(=O)c1ccc(C)cc1,·,-6,-1,·,·,·
O=C(O)COc1c(-c2ccc(Cl)cc2)oc2ccccc2c1=O,71,7,8,-3,-9,2
CN(C)C(=O)COc1ccc(Oc2ccccc2)cc1,0,-1,0,-2,3,2
COc1ccc(-c2cc(C(F)(F)F)nc(SCC(=O)N3CCOCC3)n2)cc1OC,9,2,22,-1,2,1
COc1cc(Cn2c3ccc(NC(=O)NCCc4ccccc4)cc3c(=O)n2C)ccc1F,·,145*,2,·,·,·
